Screening data from PubChem BioAssay.
DT40 TDP1 CPT = DT40-hTDP1 cell growth loss with CPT | chicken DT40 Tdp1-/-;hTDP1 cells + 20 nM CPT, ATP luminescence, 48 h | Potency, µM (doses to about 46.2 µM), without a hit: top-dose activity change, negative = growth inhibition, most hits filed as inhibitors | actives 12% (n = 420,000) | AID 686979; further: potency means the concentration at half of the fitted maximal effect; nearly all actives have a fitted effect of over 55% in size
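Cell growth measured by CellTiter-Glo luminescence after a minimum 48 h, 37 C compound exposure with 20 nM CPT in Tdp1-knockout DT40 cells stably expressing hTDP1, seeded 400/well; qHTS titration format.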
DT40 TDP1 no CPT = qHTS for Inhibitors of human tyrosyl-DNA phosphodiesterase 1 (TDP1): qHTS in cells in absence of CPT; DT40 Tdp1-/- hTDP1 cells, no CPT, ATP luminescence, 48 h; actives 15% (n = 420,000); AID 686978, 2013; Potency, µM (doses to about 46.2 µM), without a hit: at the top dose activity change, negative = growth inhibition, hits mostly inhibitors; further: potency means the concentration at half of the fitted maximal effect; nearly all actives have a fitted effect of over 55% in size
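Readout: luminescence from CellTiter-Glo after 30 min in the dark at RT. Cells: DT40 Tdp1-/- with stable hTDP1, 400/well. Exposure: compounds alone, ≥48 hr, 37 °C.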
IL-1B inflam inh = inflammasome signaling inhibition, IL-1 beta readout; THP-1 LPS/ATP IL-1B secretion, AlphaLISA, 16 h; stronger effect = lower value; activity change, % at 57.5 µM; actives 4.7% (n = 360,000); in the data active means activity change below about -50%; inconclusive means mostly about -30% to -49%
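THP-1 cells pretreated 1 hr with compounds (up to 57.5 uM final), then stimulated with LPS (250 ng/mL final) plus ATP (1.25 mM final); secreted IL-1B measured by AlphaLISA after 16 hr, decreased signal indicating inhibition.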
Giardia killer = Giardia lamblia killing; Giardia lamblia trophozoite viability; activity change, % at 7.66 µM, hits read low; actives 0.15% (n = 340,000); AID 540267; in the data active means activity change below about -80%; inconclusive means between about -30% and that limit;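 further: parasites exposed to compound for two days anaerobically before the ATP read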
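Trophozoite viability was measured as ATP-dependent luminescence, read 15-30 min after reagent addition. Before that, parasites at 100 cells/well were exposed to compounds for 48 h, anaerobically, at 37 deg C.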
ELG1 repair inh = ELG1-dependent DNA repair inhibition | Potency, µM (top dose mostly 46.1 µM), without a hit: top-dose activity change, negative = inhibition, usual class: inhibitors | AID 504467 | actives 2.3% (n = 330,000) | HEK293T ELG1-luciferase reporter, luminescence, 16 h; DNA damage induced by 5-fluorouridine; further: potency means the concentration at half of the fitted maximal effect; nearly all actives have a fitted effect of over 55% in size
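Quantitative HTS, concentration-response format. 2,000 cells/well co-treated with 5-fluorouridine and compound, 16 hr in 5% CO2 at 37 °C; ONE-Glo luminescence read after 30 min.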
TDP1 block = TDP1 (human) enzyme inhibition; Q9NUW8; recombinant TDP1, AlphaScreen DNA substrate cleavage; Potency, µM (series often up to 130 µM), inactives show at the highest dose activity change, negative = inhibition, hits mostly inhibitors; actives 0.28% (n = 350,000); AID 485290; further: potency means the concentration at half of the fitted maximal effect; nearly all actives have a fitted effect of over 40% in size
Target sequence (Q9NUW8 whole entry, looked up): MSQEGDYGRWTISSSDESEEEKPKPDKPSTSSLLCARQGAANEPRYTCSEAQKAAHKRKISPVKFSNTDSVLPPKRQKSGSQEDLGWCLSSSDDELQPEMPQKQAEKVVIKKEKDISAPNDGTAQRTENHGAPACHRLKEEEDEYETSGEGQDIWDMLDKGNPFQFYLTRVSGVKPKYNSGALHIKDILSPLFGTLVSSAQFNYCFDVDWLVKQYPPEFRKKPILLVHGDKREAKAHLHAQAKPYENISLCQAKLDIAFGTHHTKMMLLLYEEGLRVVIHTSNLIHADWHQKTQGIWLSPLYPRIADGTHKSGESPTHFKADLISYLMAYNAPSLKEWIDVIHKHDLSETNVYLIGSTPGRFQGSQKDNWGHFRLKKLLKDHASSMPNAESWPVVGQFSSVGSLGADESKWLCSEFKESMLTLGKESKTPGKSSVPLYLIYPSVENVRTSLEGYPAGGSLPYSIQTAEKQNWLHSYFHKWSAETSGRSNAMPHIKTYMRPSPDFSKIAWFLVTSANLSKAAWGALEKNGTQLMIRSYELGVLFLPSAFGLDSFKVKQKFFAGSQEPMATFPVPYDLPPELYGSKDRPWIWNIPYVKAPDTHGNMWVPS
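Tdp1 1 nM final; 15 min RT w/ cpd; substrate 15 nM, 5 min; beads 10 ug/ml, 10 min; AlphaScreen read. Neg ctrl: no enzyme.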
* = called active by the depositor; ? = inconclusive; . = no result given; [ ] = dose if it differs, or a comment. Compounds with a hit are over-represented: about 19% of the library has one in this group of screens. Unless noted, the call rests on the fitted dose curve; in most records, active means well fitted curve in the direction sought with a large enough effect; inconclusive means small, poorly fitted or top-dose-only effect, or another doubt; inactive means no such curve, though single readings can be large; an effect the other way counts as inactive or inconclusive. On the % scale 0 is the no-effect control and ±100 the full control effect.

SMILES	DT40 TDP1 CPT	DT40 TDP1 no CPT	IL-1B inflam inh	Giardia killer	ELG1 repair inh	TDP1 block
COc1ccc(-c2nnc3n2N=C(c2ccccc2OC)CS3)cc1OC	.	.	.	.	.	11%
COc1cc(/C=C/C(=O)c2ccc3c(c2)OCO3)cc(OC)c1OC	?	12µM*	-97*	-11	16µM*	1%[56.1 µM]
Cc1ccc(CNC(=O)c2cc(=O)c3ccc(C)cc3o2)cc1	?	-6%	16	20	-14%	.
COc1cc(C(=O)Nc2nc(-c3cc(C)ccc3C)c(C)s2)ccc1OCC(=O)Nc1ccc(F)cc1	?	?	32	6	-18%	8%
CCOC(=O)c1cccc(Nc2cc(C)nc(C)n2)c1	?	16µM*	.	.	.	3%
COc1cccc(C(C)(O)c2nc(-c3ccc(C)c(C)c3)cs2)c1 (stereo not given)	?	?	17	.	.	.
CC(=O)OCC(=O)C1(O)CCC2C3CCC4=CC(=O)CCC4(C)C3(F)C(O)CC21C (stereo not given)	-5%	-21%	-53*	9	.	.
CCOC(=O)c1cnc2ccc(OCC)cc2c1NCCCN1CCOCC1	18µM*	18µM*	-53*	?	-25%	2%
NC(=O)c1cccn1-c1ncc(C(F)(F)F)cc1Cl	-6%	-14%	3	12	-2%	-9%
Cc1cc(C)nc(SCCC(=O)Nc2ccccc2Cl)n1	3%	-8%	-4	1	-11%	0%
CCc1nc2ccccc2c(=O)n1NC(=O)c1c(O)c2ccccc2[nH]c1=O	21µM*	18µM*	-1	-26	-27%	2%
CCc1cccc(NC(=O)Nc2ccc3c(c2)N(C)C(=O)c2ccccc2S3)c1	?	23µM*	.	.	.	9%
Cc1ccccc1CN1CCCN(CC(=O)Nc2ccc(F)cc2)S1(=O)=O	?	?	.	.	.	6%
COc1cc(C(C(=O)NC2CCCC2)N(Cc2ccco2)C(=O)c2snc(C(N)=O)c2N)cc(OC)c1OC (stereo not given)	3%	?	16	10	4%	3%
CC1CCc2c(sc(NC(=O)COC(=O)c3ccc(NC(=O)CC#N)cc3)c2C#N)C1 (stereo not given)	19%	-17%	-1	-8	25%	1%[0.505 µM]
O=C(c1cnn2c(C(F)(F)F)cc(-c3cccs3)nc12)N1CCCC1	?	-26%	0	-21	-4%	.
O=C(c1ccc(Cn2ccc([N+](=O)[O-])n2)cc1)N1CCN(Cc2ccccc2)CC1	4%	?	-19	-12	?	4%
CC(C)(C)OC(=O)N1CCC(c2c(C(=O)Nc3ccc4c(c3)OCCO4)cnn2-c2ccc(F)cc2)CC1	?	18µM*	.	.	.	1%
CC(=O)OCC(=O)[C@@]1(O)CC[C@@H]2[C@H]3CCC4=CC(=O)CC[C@]4(C)[C@]3(F)[C@@H](O)C[C@@]21C	.	.	.	.	.	13%[21 µM]
Cc1ccc(NC(=O)C2CCN(S(=O)(=O)c3ccc4c(c3)CC(C)N4C(=O)C3CCC3)CC2)nc1 (stereo not given)	16µM*	?	-81*	14	?	5%
Cn1c(=O)c2ccccc2n2c(CCl)nnc12	12µM*	15µM*	-17	-2	-3%	3%
O=C(NCCN1CCN(c2ccccc2)CC1)c1cccn2c(=O)c3cc(Cl)ccc3nc12	?	18µM*	20	4	-12%	9%
Cc1noc(C)c1COc1ccccc1C(=O)N(C)Cc1ccc(C(C)(C)C)cc1	7.3µM*	6.5µM*	54	-9	?	3%
Cc1ccc(NS(=O)(=O)c2cc3c4c(cccc4c2)C(=O)NC3=O)cc1	?	9.2µM*	14	-17	?	-1%
N=c1c2c(-c3ccccc3)c(-c3ccccc3)n(Cc3ccco3)c2ncn1Cc1ccco1	9.2µM*	6.5µM*	-6	14	-4%	13%
